In PubChem BioAssay (EPA / NIEHS):
Calls of active or inactive are those of the source. The calls were made as follows: active = hit-call score of the fitted dose curve at least 0.9, where 1 is the maximum; inactive = score below 0.9.

Columns and labels:
Details in all cases: mRNA level, 48 h; actives raise or lower the signal
[1] = read-out: Interleukin 6 Receptor (IL6R), IL6R (gene 3570); test: LTEA_HepaRG_IL6R: Life Technologies and Expression Analysis (LTEA) Assay for Interleukin 6 Receptor (IL6R) using HepaRG (AID 2283510);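 as to AC50: differentiated human HepaRG liver cells in serum-free induction medium; TaqMan qRT-PCR signal normalized to ACTB GAPDH and POLR2A housekeeping genes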
Method in brief: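 Cells were thawed, plated and cultured 48 h, then medium was changed to serum-free induction medium. Chemicals were added in duplicate (100 uM top, half-log steps, 0.5% DMSO) for 48 h. Lysates were analyzed by qRT-PCR for IL6R expression.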

[2] = read-out: Potassium channel subfamily K member 1 (KCNK1), KCNK1 (gene 3775); test: LTEA_HepaRG_KCNK1: Life Technologies and Expression Analysis (LTEA) Assay for Potassium channel subfamily K member 1 (KCNK1) using HepaRG (AID 2283511)
Method in brief: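 HepaRG, 48 h exposure, 8-pt half-log series top 100 uM, 0.5% DMSO vehicle, duplicates. Readout: KCNK1 transcript by qRT-PCR (Fluidigm array), housekeeping-normalized; bidirectional curve fit relative to DMSO baseline.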

[3] = read-out: Keratin 19 (KRT19), KRT19 (gene 3880); test: LTEA_HepaRG_KRT19: Life Technologies and Expression Analysis (LTEA) Assay for Keratin 19 (KRT19) using HepaRG (AID 2283512)
Method in brief: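 Differentiated HepaRG cells in serum-free induction medium, exposed 48 h in duplicate to 8 half-log concentrations up to 100 uM in 0.5% DMSO. KRT19 mRNA by qRT-PCR, normalized to ACTB, GAPDH, POLR2A; bidirectional fit vs DMSO.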

[4] = read-out: JUN Transcription Factor, JUN (gene 3725); test: LTEA_HepaRG_JUN: Life Technologies and Expression Analysis (LTEA) Assay for JUN Transcription Factor using HepaRG (AID 2283513)
Method in brief: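 Read-out is JUN transcript level by TaqMan qRT-PCR, normalized to ACTB, GAPDH and POLR2A, after 48 h chemical treatment of HepaRG cells. Concentration-response spanned eight half-log points up to 100 uM in 0.5% DMSO.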

[5] = read-out: Lipase C (LIPC), LIPC (gene 3990); test: LTEA_HepaRG_LIPC: Life Technologies and Expression Analysis (LTEA) Assay for Lipase C (LIPC) using HepaRG (AID 2283514)
Method in brief: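 HepaRG, 48 h exposure, 8-pt half-log series from 100 uM in 0.5% DMSO, duplicates. Readout: LIPC mRNA by Fluidigm qRT-PCR, housekeeping-normalized (ACTB/GAPDH/POLR2A). Gain or loss fitted bidirectionally against DMSO baseline.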

[6] = read-out: Lipoprotein lipase (LPL), LPL (gene 4023); test: LTEA_HepaRG_LPL: Life Technologies and Expression Analysis (LTEA) Assay for Lipoprotein lipase (LPL) using HepaRG (AID 2283515)
Method in brief: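 HepaRG, 48 h exposure, 8-pt half-log dilutions from 100 uM, 0.5% DMSO vehicle, duplicates; qRT-PCR (Fluidigm array) of LPL mRNA vs housekeeping genes; bidirectional curve fit relative to DMSO baseline.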

[7] = read-out: MicroRNA 122 (MIR122), gene 406906; test: LTEA_HepaRG_MIR122: Life Technologies and Expression Analysis (LTEA) Assay for MicroRNA 122 (MIR122) using HepaRG (AID 2283516); also: the transcript read is the microRNA miR-122
Method in brief: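 Human liver HepaRG cultures receive test chemicals for 48 h at eight half-log concentrations from 100 uM. Expression is quantified by qRT-PCR with ACTB/GAPDH/POLR2A normalization and fitted bidirectionally against 0.5% DMSO.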

[8] = read-out: matrix metalloproteinase-10 (MMP10), MMP10 (gene 4319); test: LTEA_HepaRG_MMP10: Life Technologies and Expression Analysis (LTEA) Assay for matrix metalloproteinase-10 (MMP10) using HepaRG (AID 2283517)
Method in brief: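 Transcript levels come from Fluidigm qRT-PCR normalized to three housekeeping genes, with curves fitted bidirectionally against 0.5% DMSO. Human HepaRG cells were dosed for 48 hours at concentrations up to 100 uM.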

[9] = read-out: MYC, MYC (gene 4609); test: LTEA_HepaRG_MYC: Life Technologies and Expression Analysis (LTEA) Assay for MYC using HepaRG (AID 2283518)
Method in brief: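 Differentiated HepaRG cells exposed 48 h in serum-free induction medium to 8 concentrations (top 100 uM, half-log steps; 0.5% DMSO), duplicate. MYC mRNA measured by Fluidigm qRT-PCR, normalized to ACTB, GAPDH, POLR2A; bidirectional fit versus DMSO.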

[10] = read-out: matrix metalloproteinase-3 (MMP3), MMP3 (gene 4314); test: LTEA_HepaRG_MMP3: Life Technologies and Expression Analysis (LTEA) Assay for matrix metalloproteinase-3 (MMP3) using HepaRG (AID 2283519)
Method in brief: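 qRT-PCR read-out of MMP3 mRNA (normalised to three housekeeping genes) in HepaRG liver cells after 48 h chemical exposure; 8-point half-log series, top 100 uM, 0.5% DMSO vehicle. Bidirectional curve fitting against DMSO baseline.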

[11] = read-out: Paternally Expressed 10 (PEG10), PEG10 (gene 23089); test: LTEA_HepaRG_PEG10: Life Technologies and Expression Analysis (LTEA) Assay for Paternally Expressed 10 (PEG10) using HepaRG (AID 2283520)
Method in brief: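 Human HepaRG cultures are dosed for 48 h across an eight-point half-log series starting at 100 uM, with 0.5% DMSO as vehicle and baseline. Gain or loss of PEG10 transcript is measured by qRT-PCR and fitted in both directions.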

[12] = read-out: Protein phosphatase 2A (PPP2R4), PTPA (gene 5524); test: LTEA_HepaRG_PPP2R4: Life Technologies and Expression Analysis (LTEA) Assay for Protein phosphatase 2A (PPP2R4) using HepaRG (AID 2283522)
Method in brief: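 Cells were plated, cultured 48 h, switched to serum-free induction medium, then dosed for 48 h (8 points, max 100 uM, 0.5% DMSO). RNA was isolated and PPP2R4 expression measured by TaqMan qRT-PCR.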

[13] = read-out: Phosphatase and tensin (PTEN), PTEN (gene 5728); test: LTEA_HepaRG_PTEN: Life Technologies and Expression Analysis (LTEA) Assay for Phosphatase and tensin (PTEN) using HepaRG (AID 2283523)
Method in brief: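 HepaRG, 48 h exposure, 8-pt half-log series from 100 uM top, 0.5% DMSO vehicle, duplicates. Readout: Fluidigm qRT-PCR of PTEN transcript; housekeeping normalization (ACTB, GAPDH, POLR2A). Gain or loss fitted relative to DMSO baseline.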

[14] = read-out: solute carrier (SLC22A1), SLC22A1 (gene 6580); test: LTEA_HepaRG_SLC22A1: Life Technologies and Expression Analysis (LTEA) Assay for solute carrier (SLC22A1) using HepaRG (AID 2283524);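 as to AC50: differentiated human HepaRG liver cells in serum-free induction medium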
Method in brief: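 qRT-PCR readout (TaqMan, Fluidigm arrays) of SLC22A1 transcript, normalized to three housekeeping genes; bidirectional curve fit relative to 0.5% DMSO vehicle. Differentiated human HepaRG cells, 48 h chemical exposure, top concentration 100 uM, half-log steps, eight points.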

[15] = read-out: Pyruvate Dehydrogenase Kinase 4 (PDK4), PDK4 (gene 5166); test: LTEA_HepaRG_PDK4: Life Technologies and Expression Analysis (LTEA) Assay for Pyruvate Dehydrogenase Kinase 4 (PDK4) using HepaRG (AID 2283525)
Method in brief: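 HepaRG (human liver line), 48 h chemical exposure, 8-pt half-log CRC top 100 uM, 0.5% DMSO vehicle, duplicates. Readout: TaqMan qRT-PCR of PDK4 mRNA, housekeeping-normalized; gain/loss fit relative to DMSO baseline.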

[16] = read-out: NAD(P)H dehydrogenase [quinone] 1 (NQO1), NQO1 (gene 1728); test: LTEA_HepaRG_NQO1: Life Technologies and Expression Analysis (LTEA) Assay for NAD(P)H dehydrogenase [quinone] 1 (NQO1) using HepaRG (AID 2283526)
Method in brief: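 Transcript induction or suppression is quantified by qRT-PCR in human HepaRG liver cells dosed for 48 hours. Eight half-log concentrations topping at 100 uM are used, with 0.5% DMSO as vehicle and baseline.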

[17] = read-out: Nuclear factor erythroid 2-related factor 2 (Homo sapiens) (UniProt Q16236); test: LTEA_HepaRG_NFE2L2: Life Technologies and Expression Analysis (LTEA) Assay for Nuclear factor erythroid 2-related factor 2 (NFE2L2) Transcription Factor using HepaRG (AID 2283527)
Method in brief: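 HepaRG, 48 h dosing, 8-pt half-log series from 100 uM in 0.5% DMSO, duplicates. Read-out: NFE2L2 mRNA by qRT-PCR (ACTB/GAPDH/POLR2A normalization). Bidirectional curve fit vs DMSO baseline.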

[18] = read-out: succinate dehydrogenase complex iron sulfur subunit B (SDHB), SDHB (gene 6390); test: LTEA_HepaRG_SDHB: Life Technologies and Expression Analysis (LTEA) Assay for succinate dehydrogenase complex iron sulfur subunit B (SDHB) using HepaRG (AID 2283528)
Method in brief: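 SDHB transcript level read by TaqMan qRT-PCR, housekeeping-normalised (ACTB, GAPDH, POLR2A), after 48 h chemical treatment of plated HepaRG cells; eight concentrations top 100 uM, half-log steps, 0.5% DMSO, duplicates; fitted both directions against DMSO.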

[19] = read-out: Signal transducer and activator of transcription 3 (Homo sapiens) (UniProt P40763); test: LTEA_HepaRG_STAT3: Life Technologies and Expression Analysis (LTEA) Assay for Signal transducer and activator of transcription (STAT3) using HepaRG (AID 2283529)
Method in brief: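 HepaRG, 48 h exposure, 8-pt half-log series (top 100 uM), 0.5% DMSO vehicle, duplicates. Readout: STAT3 transcript by Fluidigm qRT-PCR, housekeeping-normalized; bidirectional fit vs DMSO baseline.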

[20] = read-out: Nuclear factor NF-kappa-B p105 subunit (Homo sapiens) (UniProt P19838); test: LTEA_HepaRG_NFKB1: Life Technologies and Expression Analysis (LTEA) Assay for Nuclear Factor Kappa B Subunit 1 (NFKB1) using HepaRG (AID 2283521)
Method in brief: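 NFKB1 transcript was measured by TaqMan qRT-PCR on Fluidigm arrays, normalised to three housekeeping genes and fitted in both directions against 0.5% DMSO. HepaRG cells were dosed in duplicate for 48 h in serum-free induction medium, eight half-log steps from 100 uM.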

Measured: AC50

Sequence of Signal transducer and activator of transcription 3 (Homo sapiens) (P40763 whole entry, looked up): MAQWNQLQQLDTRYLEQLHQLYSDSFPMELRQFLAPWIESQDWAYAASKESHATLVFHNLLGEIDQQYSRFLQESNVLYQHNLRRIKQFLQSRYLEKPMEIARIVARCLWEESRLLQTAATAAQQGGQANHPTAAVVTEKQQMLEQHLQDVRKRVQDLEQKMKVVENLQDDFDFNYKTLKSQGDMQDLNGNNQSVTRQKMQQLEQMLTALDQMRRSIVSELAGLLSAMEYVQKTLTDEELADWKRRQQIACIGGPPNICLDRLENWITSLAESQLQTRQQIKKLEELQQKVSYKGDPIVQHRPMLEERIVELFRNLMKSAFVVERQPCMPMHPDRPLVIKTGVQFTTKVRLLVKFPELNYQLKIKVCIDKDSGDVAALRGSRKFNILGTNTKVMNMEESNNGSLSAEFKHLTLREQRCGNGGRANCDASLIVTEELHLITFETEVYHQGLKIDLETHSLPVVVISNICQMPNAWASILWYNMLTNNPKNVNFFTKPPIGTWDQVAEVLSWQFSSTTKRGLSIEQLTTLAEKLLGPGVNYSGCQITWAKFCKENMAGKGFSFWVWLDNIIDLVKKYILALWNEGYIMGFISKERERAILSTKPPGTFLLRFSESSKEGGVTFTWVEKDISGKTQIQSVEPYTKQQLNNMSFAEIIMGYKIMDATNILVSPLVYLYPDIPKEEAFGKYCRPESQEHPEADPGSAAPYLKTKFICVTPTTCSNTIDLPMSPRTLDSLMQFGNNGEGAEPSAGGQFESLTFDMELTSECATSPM
Sequence of Nuclear factor erythroid 2-related factor 2 (Homo sapiens) (Q16236 whole entry, looked up): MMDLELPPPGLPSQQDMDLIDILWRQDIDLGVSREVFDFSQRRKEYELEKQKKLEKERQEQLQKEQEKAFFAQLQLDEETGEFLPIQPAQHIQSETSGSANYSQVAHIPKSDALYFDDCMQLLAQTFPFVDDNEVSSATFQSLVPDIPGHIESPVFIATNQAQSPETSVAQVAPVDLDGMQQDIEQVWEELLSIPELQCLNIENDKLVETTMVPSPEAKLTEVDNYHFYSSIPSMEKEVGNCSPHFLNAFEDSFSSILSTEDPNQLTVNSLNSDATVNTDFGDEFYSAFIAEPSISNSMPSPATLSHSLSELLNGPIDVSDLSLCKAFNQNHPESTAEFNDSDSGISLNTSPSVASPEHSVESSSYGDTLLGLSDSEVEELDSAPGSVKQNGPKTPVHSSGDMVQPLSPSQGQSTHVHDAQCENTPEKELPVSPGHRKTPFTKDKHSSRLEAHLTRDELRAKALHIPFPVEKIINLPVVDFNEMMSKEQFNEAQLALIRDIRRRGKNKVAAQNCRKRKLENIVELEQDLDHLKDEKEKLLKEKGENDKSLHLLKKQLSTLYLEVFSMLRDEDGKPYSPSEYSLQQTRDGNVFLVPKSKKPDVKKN
Sequence of Nuclear factor NF-kappa-B p105 subunit (Homo sapiens) (P19838 whole entry, looked up): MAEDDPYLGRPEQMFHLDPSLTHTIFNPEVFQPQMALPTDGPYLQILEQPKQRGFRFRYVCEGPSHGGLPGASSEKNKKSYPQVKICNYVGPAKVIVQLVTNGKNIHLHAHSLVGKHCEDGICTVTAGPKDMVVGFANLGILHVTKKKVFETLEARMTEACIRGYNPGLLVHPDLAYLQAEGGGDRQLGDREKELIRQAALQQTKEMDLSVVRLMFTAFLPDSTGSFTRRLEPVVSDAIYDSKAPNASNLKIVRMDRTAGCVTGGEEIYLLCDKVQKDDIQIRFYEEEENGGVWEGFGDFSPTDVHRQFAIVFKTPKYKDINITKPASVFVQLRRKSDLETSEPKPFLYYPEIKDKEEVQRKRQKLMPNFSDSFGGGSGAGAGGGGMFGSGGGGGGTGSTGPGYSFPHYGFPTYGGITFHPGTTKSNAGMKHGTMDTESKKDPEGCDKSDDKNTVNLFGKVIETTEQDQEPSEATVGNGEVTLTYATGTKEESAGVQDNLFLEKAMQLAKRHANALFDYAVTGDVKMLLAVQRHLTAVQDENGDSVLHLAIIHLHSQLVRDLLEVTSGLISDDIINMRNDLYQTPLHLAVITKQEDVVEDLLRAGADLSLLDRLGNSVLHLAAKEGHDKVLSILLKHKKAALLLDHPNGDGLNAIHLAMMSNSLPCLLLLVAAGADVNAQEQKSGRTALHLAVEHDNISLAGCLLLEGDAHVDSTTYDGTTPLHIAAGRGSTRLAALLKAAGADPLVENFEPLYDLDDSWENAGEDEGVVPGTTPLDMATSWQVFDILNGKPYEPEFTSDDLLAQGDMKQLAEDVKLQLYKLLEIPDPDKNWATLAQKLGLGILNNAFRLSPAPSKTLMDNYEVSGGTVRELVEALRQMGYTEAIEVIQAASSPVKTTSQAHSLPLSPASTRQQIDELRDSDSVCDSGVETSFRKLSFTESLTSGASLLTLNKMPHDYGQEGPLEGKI

COC(=O)Nc1nc2ccccc2[nH]1
active: [3] 7.44 µM
not listed: [20]
inactive: all other assays above

[Cl-].[Cl-].[Hg+2]
active: [3] 29.3 µM
not listed: [11]
inactive: all other assays above

Cc1ccc(N)c(N)c1
active: [3] 32.8 µM
not listed: [11]
inactive: all other assays above

CCCCCCCCCCCCCN1CC(C)OC(C)C1 (stereo not drawn)
not listed: [16] | [20]
inactive: all other assays above

CN(C)c1ccc(C(=O)c2ccc(N(C)C)cc2)cc1
active: [3] 13.5 µM | [5] 33 µM | [14] 50 µM | [15] 25.8 µM
not listed: [11]
inactive: all other assays above

[O-][Cl+]O
not listed: [11]
inactive: all other assays above

C=CCc1ccc2c(c1)OCO2
not listed: [11]
inactive: all other assays above

CCOC(=O)[C@]1(c2ccccc2)Oc2ccccc2[C@@H]1N
active: [4] 93.6 µM | [5] 77.3 µM | [6] 50 µM | [8] 92.9 µM | [9] 89.5 µM | [10] 72.8 µM | [14] 84.2 µM | [15] 71.2 µM
not listed: [11] | [16]
inactive: all other assays above

C[N+](C)(C)CC1CO1 (stereo not drawn)
not listed: [16] | [20]
inactive: all other assays above

CCC(C)c1ccc(O)cc1 (stereo not drawn)
active: [19] 0.361 µM
not listed: [11]
inactive: all other assays above

ClC1=C(Cl)C2(Cl)C3C(Cl)C=CC3C1(Cl)C2(Cl)Cl (stereo not drawn)
active: [9] 37.1 µM | [15] 50 µM | [17] 8.87 µM
not listed: [11] | [16]
inactive: all other assays above

CN(C)C(=O)Nc1ccc(Cl)cc1
not listed: [11]
inactive: all other assays above

c1ccc(C2CO2)cc1 (stereo not drawn)
not listed: [11] | [20]
inactive: all other assays above

Nc1ccc(Cl)cc1N
active: [1] 34.2 µM | [3] 33.5 µM | [5] 17.3 µM | [6] 13.2 µM | [7] 21 µM | [9] 13.4 µM | [10] 30.1 µM | [20] 12.5 µM | [12] 26.3 µM | [13] 32.6 µM | [14] 18.9 µM | [17] 12.2 µM | [18] 21.6 µM
inactive: [2] | [4] | [8] | [15] | [19]

Cn1cc(-c2ccccc2)c(=O)c(-c2cccc(C(F)(F)F)c2)c1
active: [15] 50 µM | [17] 20.9 µM
not listed: [11] | [16]
inactive: all other assays above
